Source: PubChem BioAssay AID743266 (National Center for Advancing Translational Sciences (NCATS), 2014)
The campaign covered roughly 410,000 compounds. About 310 (0.076%) were called active. Inconclusive results (about 2%) are left out. Calls follow the shape of the dose curve; as a rule, active = well fitted activation curve with a large enough effect; inconclusive = small, poorly fitted or top-dose-only effect, or another doubt; inactive = no such curve, though single readings can be large or run the other way. Shown is part of a subset that was picked to be rich in actives. Entries that show only a call come without a potency.

These compounds were tested against Parathyroid hormone/parathyroid hormone-related peptide receptor (Homo sapiens) (UniProt Q03431) (assay: qHTS for PTHR1 Agonists: Primary Screen). Conditions: HEK293 GP2 PTHR1 cells, GloSensor cAMP luminescence, 1 h; series mostly up to 115 µM.
Source text: The goal of the proposed studies is to discover new compounds that act as potent agonists on the parathyroid hormone receptor type-1 (PTHR1). The PTHR1 plays critical roles in maintaining blood calcium and phosphate levels, as well as in controlling bone remodeling. PTHR1 agonists could thus be useful for treating diseases such as hypoparathyroidism and osteoporosis. In the former disease, an agonist drug would help maintain normal blood calcium and phosphate levels under conditions of parathyroid hormone deficiency. In the latter disease, an agonist drug would stimulate new bone formation and thus reduce the risk of fracture, under conditions of bone fragility, as occurs in aging.
To that end, we performed a quantitative high-throughput screening (qHTS) of the Molecular Libraries Probe Centers Network (MLPCN) compound libraries at the NIH Chemical Genomics Center (NCGC) for the parathyroid hormone receptor type-1 (PTHR1) using a unique HEK-293-derived cell line (GP2) that expresses the PTHR1 and a glosensor cAMP reporter construct.
NIH Molecular Libraries Probe Production Centers Network [MLPCN]
NIH Chemical Genomics Center [NCGC]
Assay Submitter (PI): Thomas Gardella, Massachusetts General Hospital
4 microL are dispensed into a 1536-well micro plate to yield 3,000 cells/well. The plates are then incubated overnight, after which 4 microL of 0.5 mM of BIoTium Luciferin plus 0.5 mM IBMX are added. They are then incubated at 37 degree for one hour before 23 nL of compounds are added through pinning and then incubated at 37 degree again for another hour. After the plates are kept at room temperature for 15 min before they are read on the ViewLux to measure luminescence.
Also: nearly all actives have a fitted effect of over 55% in size.
Potency is read from the fitted curve at half-maximal effect.

Parathyroid hormone/parathyroid hormone-related peptide receptor (Homo sapiens), sequence (Q03431 whole entry, looked up): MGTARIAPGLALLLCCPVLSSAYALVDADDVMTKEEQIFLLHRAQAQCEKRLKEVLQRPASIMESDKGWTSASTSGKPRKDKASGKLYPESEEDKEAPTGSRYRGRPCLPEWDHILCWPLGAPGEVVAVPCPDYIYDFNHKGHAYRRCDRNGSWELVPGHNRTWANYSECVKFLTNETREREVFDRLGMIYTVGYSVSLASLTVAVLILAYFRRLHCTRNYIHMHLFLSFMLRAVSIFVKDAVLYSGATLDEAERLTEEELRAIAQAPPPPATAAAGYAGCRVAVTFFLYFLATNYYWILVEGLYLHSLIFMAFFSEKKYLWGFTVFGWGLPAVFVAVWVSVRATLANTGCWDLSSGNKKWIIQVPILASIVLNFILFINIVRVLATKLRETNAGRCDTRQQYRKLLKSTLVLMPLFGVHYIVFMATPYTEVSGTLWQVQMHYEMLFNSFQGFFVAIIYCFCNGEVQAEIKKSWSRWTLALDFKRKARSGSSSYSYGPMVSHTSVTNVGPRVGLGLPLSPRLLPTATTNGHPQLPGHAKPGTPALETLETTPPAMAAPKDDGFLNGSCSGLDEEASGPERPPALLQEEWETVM

SMILES	Potency
O=C(CCS(=O)(=O)c1cc(Br)cc2c1N(C(=O)C1CC1)CC2)Nc1ccc(C(F)(F)F)cc1	inactive
COc1cc(C(=O)NCCS(=O)(=O)N2CCN(c3ccccc3)CC2)cc(OC)c1OC	inactive
CCCn1c2ccccc2c2cnn(CC(=O)NCCCN3CCCCC3CC)c(=O)c21 (stereo unspecified)	inactive
CCOc1ccccc1N(CC)C(=O)Nc1cn(C)c(=O)c2ccccc12	inactive
Cc1ccc(-c2nc3cccc(C)n3c2Nc2ccc3c(c2)OCCO3)cc1	inactive
Cc1ccc(C)c(N2CCN(C(=O)CN3C(=O)COc4ccc(S(=O)(=O)N5CCCCCC5)cc43)CC2)c1	inactive
Cc1ccc(C(=O)Nc2cc3c(cc2N2CCCC2)n(C)c(=O)c(=O)n3C)cc1	inactive
CCc1ccc(CN(Cc2ccco2)C(=O)COc2ccc(Cl)c(C)c2)cc1	inactive
CCN1CCN(CCCNC(=O)c2cnn(-c3ccc(C)cc3C)c2C2CCN(C(=O)OC(C)(C)C)CC2)CC1	inactive
Cc1ccccc1-c1nc(SCC(=O)N(C)c2ccccc2)c2c(=O)n(C)c(=O)n(C)c2n1	inactive
CSc1nc(-c2ccc(F)cc2)nc2c1Cc1c(CO)cnc(C)c1O2	inactive
Cc1cccc(N2CCN(c3ccc(C(=O)O)cc3NC(=O)c3ccccc3F)CC2C)c1 (stereo unspecified)	inactive
COC(=O)c1ccccc1NC(=O)c1ccc(COc2ccccc2Cl)o1	inactive
COCCNS(=O)(=O)c1cc(-c2nn3c(C)nnc3c3ccccc23)ccc1C	inactive
Cc1cccc(N2CCN(C(=O)Cn3ncc4c5ccccc5n(C)c4c3=O)CC2C)c1 (stereo unspecified)	inactive
Cn1c(COc2ccccc2C(C)(C)C)nc2ccccc21	inactive
Cc1ccccc1CSc1nc2c([nH]c3ccccc32)c(=O)n1C	inactive
Cc1oc2ccc(O)c(CN3CCCCC3)c2c1C(=O)Nc1cccc(C(F)(F)F)c1	inactive
CCOC(=O)N1CCc2c(sc3c2C(=O)NC(c2ccccc2F)N3)C1 (stereo unspecified)	inactive
COc1ccc(N(C)C(=O)C2CCN(S(=O)(=O)c3cc(Br)cc4c3N(C(C)=O)CC4)CC2)cc1	inactive
COC(=O)c1cc2occc2n1Cc1nc(-c2ccc(C)cc2)oc1C	inactive
Cc1cccc(C)c1-n1ncc(C(=O)NCCCN2CCCCC2)c1C1CCN(C(=O)OC(C)(C)C)CC1	14.1 µM (active)
Cc1ccc(Cn2c(=O)n(-c3ccc(C)cc3)c(=O)c3c2c2cc(C)ccc2n3C)cc1	inactive

SMILES	Potency
COc1ccc(-n2c(SCC(=O)Nc3ccc(Cl)c(C)c3)nc3n[nH]c(C)c3c2=N)cc1	inactive
CCCCNC(=O)c1cc(-c2ccc(Cl)c(Cl)c2)on1	inactive
Cc1cc(C)cc(NC(=O)CSc2nc(=O)n(CCN3CCOCC3)c3c2CCC3)c1	inactive
CCOCCCNC(=O)c1cn(CC)c2ccc(S(=O)(=O)N3CCc4ccccc4C3)cc2c1=O	inactive
CCN(CC)S(=O)(=O)c1ccc2c(c1)c(=O)c(C(=O)N1CCN(c3cccc(Cl)c3)CC1)cn2C	inactive
CCCC(=O)N1CCN(c2nc3c(OC)ccc(C)c3s2)CC1	inactive
COc1ccc2c(c1)c(N1CCCC1=O)c(C(=O)Nc1ccc(OC)c(Cl)c1)n2C	inactive
COc1ccccc1-c1cc2nc(C)c(CCC(=O)NC3CCCCC3)c(C)n2n1	inactive
COc1ccc(OC)c(NC(=O)CN2CCCN(Cc3cc(C)ccc3C)S2(=O)=O)c1	inactive
COc1ccccc1CNc1ccc(-c2nc(-c3ccccc3C)no2)cc1[N+](=O)[O-]	inactive
CCc1nn(CC(=O)N2CCN(c3ccc(Cl)cc3)CC2)c(=O)c2cc3occc3n12	inactive
CCCCN(CC)CCCNC(=O)c1nn(C)c2c1CS(=O)(=O)c1ccccc1-2	inactive
Cc1cc(C)c(NC(=O)CSc2nc3nccnc3c(=O)n2CCc2c[nH]c3ccccc23)c(C)c1	inactive
Cc1cc(C)c(NC(=O)CCc2c(C)nc3c(c(C)nn3C(C)(C)C)c2C)c(C)c1	inactive
COc1ccccc1NC(=O)Cn1cnc2ccc(S(=O)(=O)N3CCC(C)CC3)cc2c1=O	inactive
CCc1nc2sc3c(Cl)ncnc3c2c2c1CCCC2	inactive
CCOc1ccc(OCC)c(NS(=O)(=O)c2ccc3[nH]c(=O)ccc3c2)c1	inactive
CC(C)CN(Cc1c(O)ccc2c(=O)c(-c3ccccc3)coc12)CC(C)C	35.5 µM (active)
O=C(O)c1ccc(CSc2nc3cccnc3n2Cc2cccc(F)c2)cc1	inactive
Cc1ccc(Cc2cnc(N)s2)o1	3.55 µM (active)
Cc1cc(C)cc(NC(=O)CCCc2nc(-c3ccccc3Cl)no2)c1	inactive
Cc1c(Cl)cccc1NC(=O)N1CCN(C(=O)c2nsc3ccccc23)CC1	inactive
COc1ccc(C2(Nc3cccc(F)c3)C(=O)c3ccccc3C2=O)cc1	inactive

SMILES	Potency
Cc1ccc(CN2COc3cc(C)c4c(oc(=O)c5ccccc54)c3C2)cc1	inactive
Cc1ccsc1CN(C(=O)c1oc2ccc(Br)cc2c1C)C1CCS(=O)(=O)C1 (stereo unspecified)	inactive
CCN(Cc1ccccc1)Cc1c(O)ccc2c(=O)c(-c3ccc(Cl)cc3Cl)coc12	inactive
CCOc1ccc(CNC(=O)C2CCCN(S(=O)(=O)N(CC)c3ccc(OCC)cc3)C2)cc1 (stereo unspecified)	inactive
O=C(NCCCO)c1nn(-c2ccc(Cl)cc2)nc1CO	inactive
CC(C)Cn1c(C2CC(=O)N(c3ccccc3Cl)C2)nc2ccccc21 (stereo unspecified)	inactive
CCN(CC)S(=O)(=O)c1ccc2c(c1)N(CC(=O)NCc1ccccc1)C(=O)CS2	inactive
CN(C)Cc1c(O)ccc2c(=O)c(-c3ccccc3Cl)coc12	inactive
Cc1ccc(OCC(=O)Nc2ccc(Cl)c(-c3nc4ccccc4[nH]3)c2)cc1C	inactive
CN1C(=O)c2ccccc2Sc2ccc(NC(=O)Cc3ccc(Cl)cc3)cc21	inactive
COc1cccc2c1cc1c(=O)n(CC(=O)N3CCN(c4ccccc4)CC3)nc(C)n12	inactive
CC(=O)c1ccc(N2CCN(c3nc4c(S(=O)(=O)c5ccccc5)nnn4c4ccc(Cl)cc34)CC2)cc1	inactive
COc1cccc(-c2n[nH]c3c2C(c2cccc(O)c2)N(C)C3=O)c1 (stereo unspecified)	inactive
Cc1oc2ncnc(N3CCCCC3)c2c1C(=O)N1CCN(c2cccc(Cl)c2)CC1	inactive
CCOc1ccc(OCC)c(NC(=O)c2c(C)nn(-c3ccccc3)c2-n2cccc2)c1	inactive
Cc1ccc(SCC(=O)Nc2ccc3oc(-c4ccccc4F)nc3c2)cc1	inactive
COc1cc(NC(=O)CCn2nc(C)cc2C)cc(OC)c1OC	inactive
C=Cc1ccc(Cn2c(C(=O)O)c(CNC3CCCC3)c3ccc(C)cc32)cc1	inactive
Cc1cc(C)cc(NS(=O)(=O)c2ccc(-c3cc(C)no3)s2)c1	inactive
CCC(=O)N1CCc2cc(CNC(=O)Nc3ccccc3Cl)ccc21	inactive
COc1ccc(NC(=O)Cn2c(=O)cc(C)c3c(C)nn(-c4cccc(Cl)c4C)c32)cc1OC	inactive
COc1ccc(N2CCN(S(=O)(=O)c3ccc(-c4coc(C)n4)cc3)CC2)cc1	inactive
COC(=O)c1cc(NC(=O)CCc2c(C)nc3c4c(C)cc(C)nc4nn3c2C)cc(C(=O)OC)c1	inactive

SMILES	Potency
Cn1c(=O)c(C(=O)O)nn(-c2ccccc2)c1=O	inactive
CC(CCCc1ccccc1)NC(=O)c1nn(-c2ccc(Cl)cc2)nc1CO (stereo unspecified)	inactive
COc1ccc(S(=O)(=O)N2CCN(c3ccc(F)cc3)CC2)cc1-c1noc(C)n1	inactive
COc1ccccc1CNC(=O)Cn1nc(C)c2nn(-c3ccc(Cl)cc3)c(C)c2c1=O	inactive
CCn1c(=O)c2cc(C(=O)NCCc3ccc(Cl)cc3)sc2c2ccccc21	inactive
CC(=O)N1c2ccc(S(=O)(=O)N3CCCCCC3)cc2CC1C(=O)NCc1ccccc1C (stereo unspecified)	inactive
Cc1ccccc1OCCSc1nc2ccc(NC(=O)c3ccco3)cc2s1	inactive
O=C(CSc1nccn1C1CCCC1)Nc1cc(C(F)(F)F)ccc1Cl	inactive
COc1ccc(Cn2ccnc2SCC(=O)Nc2ccc3c(c2)OCO3)cc1	inactive
NS(=O)(=O)c1ccc(CCNC(=O)CCCn2c(SCC(=O)N3CCCC3)nc3ccsc3c2=O)cc1	21.6 µM (active)
COc1ccccc1C(=O)Nc1c(C(=O)N(C)Cc2ccccc2)sc2nc(C)c(Cl)c(C)c12	inactive
Cc1ccc(C)c(NC(=O)CSC2=Nc3ccccc3N=C(c3ccc(F)cc3)C2)c1	inactive
CC(C)c1ccc(NC(=O)c2ccc(Cn3nc(N4CCN(c5ccccc5)CC4)ccc3=O)o2)cc1	inactive
CCOC(=O)c1ccccc1NC(=O)c1sc2nc(-c3ccc(F)cc3)cn2c1C	inactive
CCCCC12CN3CC(C)(CN(C1)C3c1ccc(O)c(OC)c1)C2=O (stereo unspecified)	inactive
Cc1ccc(-c2cnc(NCc3ccc(C(C)C)cc3)n2C)cc1	inactive
COc1ccccc1CN1CCC(CNC(=O)c2cnn(-c3cccc(Cl)c3)c2C2CCN(C(=O)OC(C)(C)C)CC2)CC1	inactive
O=C(Nc1ccc2nc(SCC(=O)N3CCc4ccccc43)sc2c1)c1ccccc1F	inactive
CCOc1ccc(C(=O)c2cn(Cc3ccccc3OC)c3ccc(F)cc3c2=O)cc1	inactive
CCC(=O)N1c2ccccc2CC1C(=O)N1CCN(c2ccccc2F)CC1 (stereo unspecified)	inactive
CCC1=Nc2cc(C(=O)NCCCOC(C)C)ccc2Sc2ccc(C)cc21	inactive
Cc1cc(C)cc(NC(=O)Cn2nc(N3CCN(c4ccccc4)CC3)ccc2=O)c1	inactive
O=S(=O)(NCCS(=O)(=O)N1CCN(c2ccccc2)CC1)c1ccc(Cl)cc1	inactive

SMILES	Potency
Cc1ccccc1NC(=O)Cn1cc(C(=O)c2cccs2)c2ccccc21	inactive
NS(=O)(=O)c1ccc(CCNC(=O)CCCCCn2c(=O)[nH]c3ccccc3c2=O)cc1	inactive
COc1cc(Cl)c(NC(=O)C(NS(=O)(=O)c2cccs2)C(C)C)c(OC)c1 (stereo unspecified)	inactive
CCC(CC)c1nn2cc(-c3ccccc3)nc2s1	inactive
COc1ccccc1N1CCN(CCCNC(=O)c2cnn(-c3ccccc3Cl)c2C2CCN(C(=O)OC(C)(C)C)CC2)CC1	inactive
CCCCn1c(SCC(=O)N2CCCC2=O)nc2cc(S(N)(=O)=O)ccc21	inactive
CCN(C(=O)Cn1c(=O)nc(-c2ccccc2)c2cc(Cl)ccc21)c1cccc(C)c1	inactive
CCOC(=O)C1CCN(c2nc3c(S(=O)(=O)c4ccc(CC)cc4)nnn3c3ccc(Cl)cc23)CC1	inactive
O=C(CSc1nccn1Cc1ccc(F)cc1)NCc1ccccc1	inactive
CC(=O)c1ccc(NC(=O)C2CCN(S(=O)(=O)c3c(C)noc3/C=C/c3ccc(C)cc3)CC2)cc1	inactive
Cc1ccc(NC(=O)CN2C(=O)CC(C)Sc3ccccc32)c(C)c1 (stereo unspecified)	inactive
CCCN1CCN(CCCNC(=O)Cn2nc(CC)n3c(cc4occc43)c2=O)CC1	inactive
CCc1ccc(NC(=O)CCS(=O)(=O)c2cc3c(cc2Cl)NC(=O)CO3)cc1	inactive
CCOc1ccccc1CNC(=O)c1ccc(-n2c(C)cc3c2CCC(C)C3)cc1 (stereo unspecified)	inactive
CC1CCN(S(=O)(=O)c2ccc3c(c2)N(CC(=O)NCCc2ccccc2)C(=O)CO3)CC1	inactive
O=C(NCCc1ccccc1)c1ccc2c(c1)N(Cc1ccc(F)cc1)C(=O)c1ccccc1S2(=O)=O	inactive
Cc1oc2ccc(O)c(CN3CCOCC3)c2c1C(=O)Nc1cccc(Cl)c1C	inactive
Cc1c(NC(=O)c2cc(=O)c3ccccc3o2)c(=O)n(-c2ccccc2)n1C	inactive
COC(=O)c1c(NC(=O)c2cc(=O)c3c(C)cc(C)cc3o2)sc2c1CCCC2	inactive
